15 sequences from PMC11006913 can be followed below.

Holding throughout (assay): PBM; 200 nM protein, PBS
What all share (settings): dsDNA, one strand shown

The target of assay [1] is NKX3-2 (Homo sapiens, UniProt P78367 192-278, P234S).
In assay [2] the target is NKX3-2 (Homo sapiens, UniProt P78367 192-278).
Assay [3] concerns the target HOXB9 (Homo sapiens, UniProt P17482 171-250).
Assay [4] addresses HOXB9 (Homo sapiens, UniProt P17482 171-250, R186Q).
The next assay deals with HOXC10 (Homo sapiens, UniProt Q9NYD6 254-340, K271E).
A further assay deals with T1, NKX2-6 (Homo sapiens, UniProt A6NCS4 118-204, R150C).
T1 sequence: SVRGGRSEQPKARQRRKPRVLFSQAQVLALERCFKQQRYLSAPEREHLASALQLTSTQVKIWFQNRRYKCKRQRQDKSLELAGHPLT

The target of assay [5] is T2, SIX6 (Homo sapiens, UniProt O95475 114-200, L167I).
T2 sequence: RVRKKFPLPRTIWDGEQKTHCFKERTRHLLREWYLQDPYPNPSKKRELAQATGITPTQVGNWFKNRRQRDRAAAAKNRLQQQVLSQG

Assay [6] deals with T3, SIX6 (Homo sapiens, UniProt O95475 114-200, L143V).
T3 sequence: T2 sequence with L30V, I54L

Assay [7] has as its target T4, SIX6 (Homo sapiens, UniProt O95475 114-200, T165P).
T4 sequence: T2 sequence with T52P, I54L

For assay [8], the target named is T5, SIX6 (Homo sapiens, UniProt O95475 114-200, L167M).
T5 sequence: T2 sequence with I54M

The target in assay [9] is T6, SIX6 (Homo sapiens, UniProt O95475 114-200, L143M).
T6 sequence: T2 sequence with L30M, I54L

For assay [10], the target named is T7, SIX6 (Homo sapiens, UniProt O95475 114-200, L143I).
T7 sequence: T2 sequence with L30I, I54L

For assay [11], the target named is T8, SIX6 (Homo sapiens, UniProt O95475 114-200, T165G).
T8 sequence: T2 sequence with T52G, I54L

Assay [12] deals with T9, SIX6 (Homo sapiens, UniProt O95475 114-200, T139Q).
T9 sequence: T2 sequence with T26Q, I54L

Assay [13] addresses T10, SIX6 (Homo sapiens, UniProt O95475 114-200, L167V).
T10 sequence: T2 sequence with I54V

Assay [14] addresses T11, SIX6 (Homo sapiens, UniProt O95475 114-200, T165I).
T11 sequence: T2 sequence with T52I, I54L

Assay [15] addresses T12, NKX2-4 (Homo sapiens, UniProt Q9H2Z4 175-261, P217L).
T12 sequence: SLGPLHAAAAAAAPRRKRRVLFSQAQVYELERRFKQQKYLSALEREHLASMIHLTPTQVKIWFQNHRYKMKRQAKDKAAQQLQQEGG

The target of assay [16] is T13, NKX2-4 (Homo sapiens, UniProt Q9H2Z4 175-261).
T13 sequence: T12 sequence with L43P

Assay [17] deals with T14, NKX2-4 (Homo sapiens, UniProt Q9H2Z4 175-261, R246Q).
T14 sequence: T12 sequence with L43P, R72Q

Positions count from the first letter of the chain named.

Chain of NKX3-2 (Homo sapiens, UniProt P78367 192-278) (P78367 192-278): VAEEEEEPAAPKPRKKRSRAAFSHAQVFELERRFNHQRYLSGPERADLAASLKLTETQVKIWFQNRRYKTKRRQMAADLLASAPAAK
Chain of NKX3-2 (Homo sapiens, UniProt P78367 192-278, P234S) (P78367 192-278 P234S): as the sequence (P78367 192-278) above, with P43S counted along it
Chain of HOXB9 (Homo sapiens, UniProt P17482 171-250, R186Q) (P17482 171-250 R186Q): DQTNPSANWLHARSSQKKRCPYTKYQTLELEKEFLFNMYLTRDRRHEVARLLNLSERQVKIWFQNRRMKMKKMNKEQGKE
Chain of HOXB9 (Homo sapiens, UniProt P17482 171-250) (P17482 171-250): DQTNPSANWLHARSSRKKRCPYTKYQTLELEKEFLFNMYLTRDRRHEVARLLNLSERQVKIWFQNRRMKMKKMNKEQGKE
Chain of HOXC10 (Q9NYD6 254-340 K271E): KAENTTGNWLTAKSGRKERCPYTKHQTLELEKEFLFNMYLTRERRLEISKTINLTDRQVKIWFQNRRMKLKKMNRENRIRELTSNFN

Turning to CTTGCGGC, the binding signal with NKX3-2 [1] is 10.7 upbm affinity estimate (log intensity, higher = more binding, comparable within an allelic series); in the assay with NKX3-2 [2], 10.6 upbm affinity estimate (log intensity, higher = more binding, comparable within an allelic series).

Turning to GAGGGGGC, the binding signal is 8.37 upbm affinity estimate (log intensity, higher = more binding, comparable within an allelic series) with HOXB9 [3] and 8.62 upbm affinity estimate (log intensity, higher = more binding, comparable within an allelic series) with HOXB9 [4].

Regarding CCAATTAC, the binding signal in the assay with HOXB9 [3] was 10.9 upbm affinity estimate (log intensity, higher = more binding, comparable within an allelic series); in the assay with HOXB9 [4], 10.6 upbm affinity estimate (log intensity, higher = more binding, comparable within an allelic series).

With CCCAGGCG, the binding signal with NKX3-2 [1] was 10.6 upbm affinity estimate (log intensity, higher = more binding, comparable within an allelic series); with NKX3-2 [2], 10.6 upbm affinity estimate (log intensity, higher = more binding, comparable within an allelic series).

For AATTAAAT, the binding signal with HOXB9 [3] is 11.8 upbm affinity estimate (log intensity, higher = more binding, comparable within an allelic series); with HOXC10 it was 11.9 upbm affinity estimate (log intensity, higher = more binding, comparable within an allelic series); with HOXB9 [4], 11.5 upbm affinity estimate (log intensity, higher = more binding, comparable within an allelic series).

GACAATTA: the binding signal with NKX2-6 was 11 upbm affinity estimate (log intensity, higher = more binding, comparable within an allelic series).

As for GGAGCGCA, the binding signal was 8.88 upbm affinity estimate (log intensity, higher = more binding, comparable within an allelic series) with SIX6 [5]; 8.9 upbm affinity estimate (log intensity, higher = more binding, comparable within an allelic series) with SIX6 [6]; 8.9 upbm affinity estimate (log intensity, higher = more binding, comparable within an allelic series) in the assay with SIX6 [7]; 8.87 upbm affinity estimate (log intensity, higher = more binding, comparable within an allelic series) with SIX6 [8]; 8.97 upbm affinity estimate (log intensity, higher = more binding, comparable within an allelic series) in the assay with SIX6 [9]; 8.85 upbm affinity estimate (log intensity, higher = more binding, comparable within an allelic series) in the assay with SIX6 [10]. For the same sequence, the binding signal is 8.87 upbm affinity estimate (log intensity, higher = more binding, comparable within an allelic series) with SIX6 [11]; 8.78 upbm affinity estimate (log intensity, higher = more binding, comparable within an allelic series) with SIX6 [12]; 8.93 upbm affinity estimate (log intensity, higher = more binding, comparable within an allelic series) with SIX6 [13]; 8.91 upbm affinity estimate (log intensity, higher = more binding, comparable within an allelic series) in the assay with SIX6 [14].

Turning to CCGAGCGG, in the assay with NKX2-6, the binding signal is 9.43 upbm affinity estimate (log intensity, higher = more binding, comparable within an allelic series).

Turning to GCGAGCGC, the binding signal with HOXB9 [3] was 8.32 upbm affinity estimate (log intensity, higher = more binding, comparable within an allelic series); with HOXB9 [4] it was 8.42 upbm affinity estimate (log intensity, higher = more binding, comparable within an allelic series).

Consider CGCGTAGC, for which the binding signal was 9.05 upbm affinity estimate (log intensity, higher = more binding, comparable within an allelic series) in the assay with SIX6 [5]; 8.9 upbm affinity estimate (log intensity, higher = more binding, comparable within an allelic series) with SIX6 [6]; 9.03 upbm affinity estimate (log intensity, higher = more binding, comparable within an allelic series) in the assay with SIX6 [7]; 8.94 upbm affinity estimate (log intensity, higher = more binding, comparable within an allelic series) with SIX6 [8]; 8.94 upbm affinity estimate (log intensity, higher = more binding, comparable within an allelic series) with SIX6 [9]; 8.99 upbm affinity estimate (log intensity, higher = more binding, comparable within an allelic series) in the assay with SIX6 [10]. Further, the binding signal with SIX6 [11] was 9.13 upbm affinity estimate (log intensity, higher = more binding, comparable within an allelic series); with SIX6 [12], 9.19 upbm affinity estimate (log intensity, higher = more binding, comparable within an allelic series); with SIX6 [13], 8.99 upbm affinity estimate (log intensity, higher = more binding, comparable within an allelic series); with SIX6 [14] it was 8.98 upbm affinity estimate (log intensity, higher = more binding, comparable within an allelic series).

With ACGCTGCG, the binding signal in the assay with NKX2-4 [15] was 9.63 upbm affinity estimate (log intensity, higher = more binding, comparable within an allelic series); in the assay with NKX2-4 [16] it was 9.57 upbm affinity estimate (log intensity, higher = more binding, comparable within an allelic series); with NKX2-4 [17], 9.58 upbm affinity estimate (log intensity, higher = more binding, comparable within an allelic series).

AATAATTG: the binding signal with HOXB9 [3] is 11.3 upbm affinity estimate (log intensity, higher = more binding, comparable within an allelic series); with HOXB9 [4], 11.1 upbm affinity estimate (log intensity, higher = more binding, comparable within an allelic series).

Consider ATAATTGC, for which the binding signal with HOXB9 [3] is 11.7 upbm affinity estimate (log intensity, higher = more binding, comparable within an allelic series); with HOXB9 [4] it was 11.5 upbm affinity estimate (log intensity, higher = more binding, comparable within an allelic series).

Regarding GCCAGACC, the binding signal with SIX6 [5] was 9.01 upbm affinity estimate (log intensity, higher = more binding, comparable within an allelic series); in the assay with SIX6 [6], 8.79 upbm affinity estimate (log intensity, higher = more binding, comparable within an allelic series); with SIX6 [7], 8.91 upbm affinity estimate (log intensity, higher = more binding, comparable within an allelic series); with SIX6 [8], 9.01 upbm affinity estimate (log intensity, higher = more binding, comparable within an allelic series); with SIX6 [9], 8.95 upbm affinity estimate (log intensity, higher = more binding, comparable within an allelic series); with SIX6 [10], 8.96 upbm affinity estimate (log intensity, higher = more binding, comparable within an allelic series). The binding signal with SIX6 [11] was 9.08 upbm affinity estimate (log intensity, higher = more binding, comparable within an allelic series); in the assay with SIX6 [12], 9.06 upbm affinity estimate (log intensity, higher = more binding, comparable within an allelic series); with SIX6 [13] it was 8.94 upbm affinity estimate (log intensity, higher = more binding, comparable within an allelic series); with SIX6 [14] it was 8.93 upbm affinity estimate (log intensity, higher = more binding, comparable within an allelic series).

For the sequence CCGTAGGC, the binding signal with NKX3-2 [1] was 10.5 upbm affinity estimate (log intensity, higher = more binding, comparable within an allelic series); with NKX3-2 [2] it was 10.4 upbm affinity estimate (log intensity, higher = more binding, comparable within an allelic series).
